Over roughly 81,000 sequences, “one-hybrid fitness for binding parS DNA” has its median near -0.17; the highest 2% begin near 0.51. The list comes from a sample in which the highest values are over-represented; it also holds similar and randomly drawn sequences.
B1: Caulobacter ParB omega fusion; a variant is named by its letters at X, in order, B8GW30 (parent)
chain: MESVVVGEPGMSEGRRGLGRGLSALLGEVDAAPAQAPGEQLGGSREAPIEILQRNPDQPRRTFREEDLEDLSNSIREKGVLQPILVRPSPDTAGEYQIVAGERAWRAAQRAGLKTVPIMVRELDDLAVLEIGIIENVQRADLNVLEEALSYKVLMEKFERTQENIAQTIGKSXSHVANXMRLLXLPDEVQSYLVSGELTAXHARAIAAAADPVALAKQIIEGGLSVRETEALARKAPNLSAGKSKGGRPPRVKDTDTQALESDLSSVLGLDVSIDHRGSTGTLTITYATLEQLDDLCNRLTRGI

Variants of: B1
Test: one-hybrid fitness for binding parS DNA (scaled: cognate 1, non-cognate 0); higher = stronger binding
Details: with parS DNA site
Outline: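 Pre- and post-selection plasmids were Illumina-sequenced, three replicate libraries were pooled, and any variant with under 10 reads was removed. The libraries were Caulobacter ParB with four specificity codons randomised, selected in E. coli USO through a HIS3 reporter whose site is 19 bp from the promoter. Cells grew 48 hours at 37°C on M9 without histidine, with 0.1 mM IPTG and 5 mM 3-AT. Fitness is the log change in variant-to-wild-type read ratio, rescaled against cognate and non-cognate.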

one-hybrid fitness for binding parS DNA, 0.932:
RSAC

one-hybrid fitness for binding parS DNA, 0.473:
RLHY

one-hybrid fitness for binding parS DNA, 0.961:
RLLT

one-hybrid fitness for binding parS DNA, 0.716:
RSKA

one-hybrid fitness for binding parS DNA, 0.231:
RLLD

one-hybrid fitness for binding parS DNA, 0.727:
RLRA

one-hybrid fitness for binding parS DNA, 0.923:
RLCT

one-hybrid fitness for binding parS DNA, 0.692:
RHKA

one-hybrid fitness for binding parS DNA, 0.943:
RLYT

one-hybrid fitness for binding parS DNA, 0.534:
RHAA

one-hybrid fitness for binding parS DNA, 0.233:
RTIF

one-hybrid fitness for binding parS DNA, 0.764:
RTPG

one-hybrid fitness for binding parS DNA, 0.418:
RQWY

one-hybrid fitness for binding parS DNA, 0.451:
RHPG

one-hybrid fitness for binding parS DNA, 0.278:
RLGF

one-hybrid fitness for binding parS DNA, 0.201:
RLWP

one-hybrid fitness for binding parS DNA, 0.229:
RLQF

one-hybrid fitness for binding parS DNA, 0.574:
RWKA

one-hybrid fitness for binding parS DNA, 0.23:
RHLF

one-hybrid fitness for binding parS DNA, 0.625:
RMPT

one-hybrid fitness for binding parS DNA, 0.516:
RHFA

one-hybrid fitness for binding parS DNA, 0.844:
RCKA

one-hybrid fitness for binding parS DNA, 0.43:
RCGY

one-hybrid fitness for binding parS DNA, 0.283:
YRAS

one-hybrid fitness for binding parS DNA, 0.44:
RFVA

one-hybrid fitness for binding parS DNA, 0.973:
RHQG

one-hybrid fitness for binding parS DNA, 0.475:
RGKA

one-hybrid fitness for binding parS DNA, 1.02:
RCAC

one-hybrid fitness for binding parS DNA, 0.348:
RWYA

one-hybrid fitness for binding parS DNA, 0.51:
RIGY

one-hybrid fitness for binding parS DNA, 0.925:
RLGT

one-hybrid fitness for binding parS DNA, 0.939:
RLST
RHGG

one-hybrid fitness for binding parS DNA, 0.967:
RHHG
RHLG

one-hybrid fitness for binding parS DNA, 0.95:
RHYG
RHCG

one-hybrid fitness for binding parS DNA, 0.946:
RLQT

one-hybrid fitness for binding parS DNA, 0.3:
RLWH

one-hybrid fitness for binding parS DNA, 0.46:
RSGN

one-hybrid fitness for binding parS DNA, 0.917:
RHDG

one-hybrid fitness for binding parS DNA, 0.607:
RLYA

one-hybrid fitness for binding parS DNA, 0.834:
RLRT

one-hybrid fitness for binding parS DNA, 0.98:
RTIG

one-hybrid fitness for binding parS DNA, 0.62:
RLNA

one-hybrid fitness for binding parS DNA, 0.364:
RLYM

one-hybrid fitness for binding parS DNA, 0.329:
RWVA
RLSM

one-hybrid fitness for binding parS DNA, 0.226:
RSAH

one-hybrid fitness for binding parS DNA, 0.937:
RLHT

one-hybrid fitness for binding parS DNA, ≤ 0.2:
FDTS
VQYL
GTNP
RSGD
LCDD
TNCY
FSDT
KCRM
RMPR
RMIQ
RMIK
RMPH
VQYW
INEC
TEPE
RPAC
REAC
IILS
TCRI
KHHT
HMNT
RTPQ
RTIK
RTPP
KRWW
KLNR
NHAA
VDYT
NQNT
HAPR
EKTR
RPKA
DHKA
PFKA
KSVS
ATSF
PVTI
GNRN
MTHT
IATE
RDKA
REKA
QRTQ
GFIG
RLRR
RLGR
RLSK
FKLC
WVWC
TRNR
QCLA
HCDK
RLYQ
RLQK
RLCP
RLLP
RLCD
YINM
QHNA
HQSH
KQRG
FYRR
EMVC
TCPF
RLHR
REQG
RHQR
RHIF
RHNR
RHYD
RHNF
RHYP
HCSV
DCCS
HYWT
QSAL
FRKP
GIVG
PFTT
ALPV
QCAF
RHCK
RHDD
RHCM
RHLQ
RHHQ
RHHK
KRLV
YFQT
TWNC
KIDC
YREL
QRPG
ANRV
RHGP
RHSQ
RHSR
RHGH
RHRP
KVHG
IAKA
MESK
TRMT
GQVV
AIVR
KQMS
GWHV
VEGN
TSSY
DLCA
RDNA
DLDA
NLCA
ALYA
NLNA
DLYA
ASVG
YGDG
VARP
TRNE
SERK
TYPS
QKME
QGRS
LGAW
LDKA
WVHI
DLRA
NLRA
SEQC

one-hybrid fitness for binding parS DNA, 0.889:
RLWT

one-hybrid fitness for binding parS DNA, 0.752:
RMIT

one-hybrid fitness for binding parS DNA, 0.953:
RHNG

one-hybrid fitness for binding parS DNA, 0.426:
RSAN

one-hybrid fitness for binding parS DNA, 0.983:
RSGS

one-hybrid fitness for binding parS DNA, 0.609:
RLCA

one-hybrid fitness for binding parS DNA, 0.571:
RFKA

one-hybrid fitness for binding parS DNA, 0.588:
RLDA

one-hybrid fitness for binding parS DNA, 0.499:
RHVA

one-hybrid fitness for binding parS DNA, 0.903:
RHRG

one-hybrid fitness for binding parS DNA, 0.232:
RHRH

one-hybrid fitness for binding parS DNA, 0.958:
RHSG

one-hybrid fitness for binding parS DNA, 0.705:
RHIG

one-hybrid fitness for binding parS DNA, 0.376:
RLRM

one-hybrid fitness for binding parS DNA, 0.33:
RHDN

Reference: a collection of fitness landscapes (doi:10.1016/j.celrep.2020.107928)
